The text below walks through data of PubChem BioAssay AID2075 (NMMLSC, 2009).

The target of this experiment is Apoptosis regulator Bcl-2 (Homo sapiens) (UniProt P10415). The experiment can be described thus: Bcl-2 Bim peptide interaction hit potency – biochemical, dose response, multiplexed HTS hits, confirmation (AID 2075).

Active and inactive are the calls of the source. How the calls were made is not given here.

Apoptosis regulator Bcl-2 (Homo sapiens), sequence (P10415 whole entry, looked up): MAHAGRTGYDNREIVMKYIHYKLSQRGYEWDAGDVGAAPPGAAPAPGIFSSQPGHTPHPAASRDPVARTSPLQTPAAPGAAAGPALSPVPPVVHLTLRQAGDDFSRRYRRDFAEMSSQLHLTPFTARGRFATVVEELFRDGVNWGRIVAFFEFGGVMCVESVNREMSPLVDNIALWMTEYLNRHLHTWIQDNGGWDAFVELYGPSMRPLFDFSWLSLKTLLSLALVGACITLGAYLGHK

On to `O=C1NC(=O)C(=Cc2ccc(-c3cc(Cl)ccc3[N+](=O)[O-])o2)C(=O)N1`, for which the molecule was called inactive.
